# This is a sample that favours compounds with a hit; in the whole collection about 4.5% have one here.
# PfHsp90 yeast 2: inhibits growth of yeast expressing Plasmodium falciparum Hsp90; S. cerevisiae expressing PfHsp90, BacTiter-Glo ATP, 48 h; yeast lacking PDR1 and PDR3 efflux regulators; inhibition, % at 9.4 µM; 0.32% of 310,000 active;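 active = every replicate shows inhibition above about 80%, whatever the replicate mean, limit read from the data; inconclusive = mean inhibition reaches the set limit but some replicate falls short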
# TIM10 inh: growth inhibitors of TIM10 yeast strain; AID 463195; S. cerevisiae TIM10 strain growth, BacTiter-Glo luminescence, 24 h; inhibition, % at 10 µM; 1.4% of 330,000 active;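 active = inhibition of 40% or more at the single tested concentration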;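 also: wild-type TIM10 isogenic control strain grown at permissive 25 °C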
# tim10-1 inh: growth inhibitors of tim10-1 mutant yeast | S. cerevisiae tim10-1 ts strain growth, BacTiter-Glo, 24 h | inhibition, % at 20 µM | 2.2% of 330,000 active | AID 463190;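 active = inhibition of at least 40%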;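 also: mutant grown at 25 °C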
# tim23-1 inh: tim23-1 yeast growth inhibition; S. cerevisiae tim23-1 growth, BacTiter-Glo luminescence, 24 h; inhibition, % at 20 µM; 1.3% of 330,000 active; AID 463212;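 active = growth inhibition of the mutant yeast at or above 50%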;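 also: temperature-sensitive mutant grown at 25 °C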
# SKKanGAS inh: inhibitors of SKKanGAS S. pyogenes growth in kanamycin (SK-promoter or general growth effect) | BacTiter-Glo, 6 h | inhibition, % at 7.5 µM | 1.3% of 300,000 active;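 active = mean replicate score, as percent of positive control median, at least 50; inconclusive = mean below 50 but one replicate at or above 50; inactive = mean and every replicate below 50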;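 also: strain carries kanamycin resistance gene driven by streptokinase promoter and grows in 40 µg/ml kanamycin; loss of luminescence reflects streptokinase promoter inhibition or plain growth inhibition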
# NALP3 yeast inh: inhibitors of NALP3 inflammasome in yeast | Yeast reconstituted NLRP3/ASC/caspase-1, beta-gal luminescence, 24 h | inhibition, % at 10 µM | 0.39% of 330,000 active | AID 2825;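 active = inhibition of 50% or more; inactive = inhibition below 50%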
# tim10-1 conf: tim10-1 yeast growth inhibition, confirmed. shares compounds with tim10-1 inh. S. cerevisiae tim10-1 ts strain growth, BacTiter-Glo, 24 h. inhibition, % at 20 µM. 56% of 7,400 active. AID 463213;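 active = inhibition of yeast growth at or above a set limit in either of two repeat tests at 20 µM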;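 also: tim10-1 mutant grown at permissive 25 °C to find synthetic lethal compounds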
# Hits are given with their value; i = inactive; ? = inconclusive; nt = no result shown.
SMILES,PfHsp90 yeast 2,TIM10 inh,tim10-1 inh,tim23-1 inh,SKKanGAS inh,NALP3 yeast inh,tim10-1 conf
Cc1onc(-c2ccccc2)c1C(=O)Nc1ccc(S(=O)(=O)Nc2nccs2)cc1,i,i,i,i,i,i,nt
Cc1cc(NC(=O)c2oc3ccccc3c2C)ccc1-n1cnnn1,i,i,42,i,i,i,i
OC1(c2ccc(Cl)c(Cl)c2)C[n+]2ccccc2N1Cc1ccccc1 (centres undefined),i,i,i,i,i,i,nt
COc1ccc(-n2c(Cc3cccn3C)nnc2SCC(=O)Nc2ccc(Cl)cc2)cc1,i,i,42,i,i,i,i
O=C(O)CN1CCN(Cc2ccc(F)cc2)C1=O,i,i,i,i,i,i,nt
CCOc1cc(/C=C2\CN(CC)C/C(=C\c3ccc(O)c(OCC)c3)C2=O)ccc1O,i,i,49,i,i,i,i
CCn1c(SCc2cccc(C)c2)nnc1-c1ccc(C)cc1,nt,i,47,i,i,i,30
Cc1scc(C(=O)N/N=C/c2ccc([N+](=O)[O-])o2)c1C,nt,i,46,i,i,i,i
O=C(NNc1nc2c(F)cccc2s1)c1cc(=O)c2ccccc2o1,i,i,i,i,i,i,nt
O=C(NC(c1cccnc1)C(F)(F)F)c1cc(COc2ccc3c(c2)CCCC3)on1 (centres undefined),i,i,42,i,i,i,i
Cc1ccc(-c2n[nH]c(=S)n2Cc2ccccc2)cc1,i,i,i,i,i,i,nt
CCNc1ccc(S(=O)(=O)N2CCCCC2)cn1,i,i,i,i,nt,i,nt
CC(=O)c1ccc(S(=O)(=O)Oc2ccc(C(=O)O)cc2Cl)cc1,i,i,i,i,nt,i,nt
COc1cc(C(=O)NCCc2cc3c(OC)ccc(OC)c3[nH]c2=O)cc(OC)c1OC,nt,i,i,i,i,i,nt
CC(C)CNC(=O)C(=O)NCC1OCCCN1S(=O)(=O)c1ccc2c(c1)OCCO2 (centres undefined),i,i,i,i,i,i,nt
Cc1cccc(CSc2nc3c(c(-c4cccs4)c2C#N)CN(C)CC3)c1,i,i,i,i,i,i,nt
CCOC(=O)c1c(NC(=O)CN2CCOCC2)sc2c1CC(C)(C)OC2,nt,i,i,i,i,i,nt
CN(C)S(=O)(=O)N1CCC(Oc2ccc(C(=O)NC3Cc4ccccc4C3)cc2)CC1,i,i,44,i,i,i,i
O=[N+]([O-])c1ccc(O)c(NC(=S)Nc2ccccc2)c1,i,i,48,i,i,i,i
Cc1ccc(CNc2nc(C)cs2)cc1,i,i,i,i,i,i,nt
CC(Oc1ccc2ccc(=O)oc2c1)C(=O)N1CCOCC1 (centres undefined),nt,i,i,i,i,i,nt
CCc1nn(-c2ccccc2)c(=S)c2ccccc12,i,i,46,i,i,i,52
Cc1cccc(C)c1NC(=O)c1cc(-c2ccccn2)nc2ccccc12,i,i,41,i,i,i,i
CCOP(=O)(NC12CC3CC(CC(C3)C1)C2)NC12CC3CC(CC(C3)C1)C2,i,i,40.3,i,i,i,i
COc1ccc(NCc2ccc([N+](=O)[O-])s2)c(OC)c1,i,nt,nt,nt,nt,nt,nt
O=C(NNC(=O)c1cccs1)c1cccc(F)c1,i,i,i,i,i,i,nt
COc1ccc(CCC(=O)OCc2csc(CC(=O)Nc3ccc(C)cc3)n2)cc1OC,i,i,i,i,nt,i,nt
CCOC(=O)N1CCN(c2c(F)cc3[nH]c(=S)[nH]c3c2Br)CC1,i,i,57,i,i,i,i
